The panel holds about 83,000 compounds, 20% with a hit somewhere; the sample as a whole holds those more often.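 Cell lines were cultured in 96-well plates, exposed to a single compound concentration, and assessed for percent growth 48 hours later.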 Activity calls are given as the source filed them. The calls were made as follows: active = growth percent below 10; inactive = the rest.
Assays:
Assay in all cases: NCI-60 one-dose screen, 48 h (100 = growth as untreated, 0 = no growth, -100 = all killed)
Details in all cases: 10 µM unless noted
NCI-H23 lung = test system: NCI-H23 lung
NCI-H226 lung = test system: NCI-H226 lung
NCI-H322M lung = test system: NCI-H322M lung
HOP-62 NSCLC = test system: HOP-62 NSCLC
NCI-H460 lung = test system: NCI-H460 lung
HOP-92 NSCLC = test system: HOP-92 NSCLC
NCI-H522 lung = test system: NCI-H522 lung
A549/ATCC NSCLC = test system: A549/ATCC NSCLC
786-0 renal = test system: 786-0 renal
COLO 205 colon = test system: COLO 205 colon

Measured: growth

COc1ccc(-c2cnc3ccccc3n2)cc1
inactive: NCI-H23 lung 93.2% | NCI-H226 lung 82.7% | NCI-H322M lung 95.2% | HOP-62 NSCLC 87.9% | NCI-H460 lung 101% | HOP-92 NSCLC 86.9% | NCI-H522 lung 80.2% | A549/ATCC NSCLC 94.6% | 786-0 renal 95.4% | COLO 205 colon 104%

Cc1ccc2sc3c(NCCN)nc4ccccc4c3c(=O)c2c1
inactive: NCI-H23 lung 81.1% | NCI-H226 lung 93.2% | NCI-H322M lung 81.5% | HOP-62 NSCLC 80.6% | HOP-92 NSCLC 50.7% | NCI-H522 lung 85% | A549/ATCC NSCLC 73.3% | 786-0 renal 87.7%
active: NCI-H460 lung -17.1% | COLO 205 colon -21.7%

C=C1C(=O)O[C@H]2[C@H]1CC/C(COC(=O)C(C)c1ccc(CC(C)C)cc1)=C\CC[C@@]1(C)O[C@@H]21 (stereo not given in full)
inactive: NCI-H23 lung 25.8% | NCI-H226 lung 83.6% | NCI-H322M lung 97.9% | HOP-62 NSCLC 84.7% | NCI-H460 lung 37.9% | A549/ATCC NSCLC 75.1%
active: HOP-92 NSCLC -26.8% | NCI-H522 lung -63.8% | 786-0 renal -93.4% | COLO 205 colon -10.1%

CN(C(=O)NCc1cccc(F)c1Cl)[C@H](COC(=O)Nc1cc2ccccc2cn1)CC(O)CO (stereo not given in full)
inactive: NCI-H23 lung 96.5% | NCI-H226 lung 92.7% | NCI-H322M lung 86.4% | HOP-62 NSCLC 64.8% | NCI-H460 lung 100% | HOP-92 NSCLC 28% | NCI-H522 lung 84.5% | A549/ATCC NSCLC 80.9% | 786-0 renal 68% | COLO 205 colon 111%

Cc1ccc(C(=O)NN2C(=O)CSC2c2cccc([N+](=O)[O-])c2)cn1 (stereo not given)
inactive: NCI-H23 lung 93.2% | NCI-H226 lung 95.6% | NCI-H322M lung 104% | HOP-62 NSCLC 93% | NCI-H460 lung 108% | HOP-92 NSCLC 81.3% | NCI-H522 lung 109% | A549/ATCC NSCLC 92.9% | 786-0 renal 106% | COLO 205 colon 105%

Fc1cc(-c2nnc3sc(-c4ccc(Cl)cc4Cl)nn23)c(Cl)cc1Cl
inactive: NCI-H23 lung 83% | NCI-H226 lung 97.6% | NCI-H322M lung 89.7% | HOP-62 NSCLC 97.9% | NCI-H460 lung 57.6% | HOP-92 NSCLC 81.5% | NCI-H522 lung 86.6% | A549/ATCC NSCLC 66.3% | 786-0 renal 59.6% | COLO 205 colon 72.3%

Cc1oc2nc[nH]c(=O)c2c1C(=O)/C=C/c1ccc(Br)cc1
active: NCI-H23 lung -11.2% | NCI-H226 lung -8.79% | NCI-H322M lung 2.39% | NCI-H460 lung 3.92% | HOP-92 NSCLC -10.7% | A549/ATCC NSCLC 9.19% | COLO 205 colon 3.83%
inactive: HOP-62 NSCLC 12.1% | NCI-H522 lung 13.9% | 786-0 renal 11.5%

COc1cc(CCCO)c(OC)c(OC)c1OC
inactive: NCI-H23 lung 104% | NCI-H226 lung 102% | NCI-H322M lung 96.1% | HOP-62 NSCLC 111% | NCI-H460 lung 108% | HOP-92 NSCLC 100% | NCI-H522 lung 106% | A549/ATCC NSCLC 102% | 786-0 renal 103% | COLO 205 colon 122%

c1ccc(-c2nc3sc(-c4ccccc4)cn3n2)cc1
inactive: NCI-H23 lung 83.5% | NCI-H226 lung 72.2% | NCI-H322M lung 88.2% | HOP-62 NSCLC 66.7% | NCI-H460 lung 93.3% | HOP-92 NSCLC 74.4% | NCI-H522 lung 80.8% | A549/ATCC NSCLC 89.6% | 786-0 renal 105% | COLO 205 colon 94.5%

CCCCC[C@H](O)C/C=C1/C(=O)C=C[C@@H]1C/C=C\CCCC(=O)OC
inactive: NCI-H23 lung 67.9% | NCI-H226 lung 70.4% | NCI-H322M lung 79.7% | HOP-62 NSCLC 34% | NCI-H460 lung 46.8% | HOP-92 NSCLC 108% | NCI-H522 lung 30.4% | A549/ATCC NSCLC 72% | 786-0 renal 44% | COLO 205 colon 62.8%

O=c1c2cc(F)ccc2sc2c(N3CCNCC3)nc3ccccc3c12
active: NCI-H460 lung -76.4% | COLO 205 colon -49.6%
inactive: NCI-H23 lung 68.8% | NCI-H226 lung 88% | NCI-H322M lung 60.3% | HOP-62 NSCLC 61.4% | HOP-92 NSCLC 36.8% | NCI-H522 lung 39.3% | A549/ATCC NSCLC 34.4% | 786-0 renal 65.7%

O=C(CCOCCNC(=O)COc1ccc2c(c1)OCC(c1ccc(F)cc1)C2=O)NCCCC(O)(P(=O)(O)O)P(=O)(O)O (stereo not given)
inactive: NCI-H23 lung 98% | NCI-H226 lung 106% | NCI-H322M lung 102% | HOP-62 NSCLC 105% | NCI-H460 lung 108% | HOP-92 NSCLC 120% | NCI-H522 lung 94.9% | A549/ATCC NSCLC 103% | 786-0 renal 103% | COLO 205 colon 112%

CCc1cccc2c1S/C(=C/c1ccc(OC)cc1)C2=O
inactive: NCI-H23 lung 50.1% | NCI-H226 lung 85.7% | NCI-H322M lung 86.7% | HOP-62 NSCLC 45.4% | NCI-H460 lung 56% | HOP-92 NSCLC 72.2% | NCI-H522 lung 42.7% | A549/ATCC NSCLC 89% | 786-0 renal 63.6% | COLO 205 colon 105%

CCOC(=O)c1sc2ncc(-c3ccc(OC)cc3)n2c1C
inactive: NCI-H23 lung 85.9% | NCI-H226 lung 84.3% | NCI-H322M lung 97.3% | HOP-62 NSCLC 91.4% | NCI-H460 lung 103% | HOP-92 NSCLC 92.6% | NCI-H522 lung 74.7% | A549/ATCC NSCLC 104% | 786-0 renal 106% | COLO 205 colon 105%

C#Cc1cccc(NC(=O)Nc2ccccc2NC(=O)CCl)c1
inactive: NCI-H322M lung 91% [8.25 µM] | A549/ATCC NSCLC 10% [8.25 µM]
active: NCI-H23 lung -52.2% [8.25 µM] | NCI-H226 lung -56.2% [8.25 µM] | HOP-62 NSCLC -34.8% [8.25 µM] | NCI-H460 lung -24.4% [8.25 µM] | HOP-92 NSCLC -30.6% [8.25 µM] | NCI-H522 lung -58.6% [8.25 µM] | 786-0 renal -63.2% [8.25 µM] | COLO 205 colon -49.3% [8.25 µM]

CNC(=O)c1[nH]cc(-c2ccccc2)c1-c1cc(OC)c2c(c1OC)OCO2
inactive: NCI-H23 lung 104% | NCI-H226 lung 94.6% | NCI-H322M lung 103% | HOP-62 NSCLC 94.5% | NCI-H460 lung 108% | HOP-92 NSCLC 96.7% | NCI-H522 lung 87.9% | A549/ATCC NSCLC 96.7% | 786-0 renal 94.8% | COLO 205 colon 102%

COc1ccc2sc3c(NCCO)nc4ccccc4c3c(=O)c2c1
inactive: NCI-H23 lung 96.7% | NCI-H226 lung 98.6% | NCI-H322M lung 97.6% | HOP-62 NSCLC 96.2% | NCI-H460 lung 107% | HOP-92 NSCLC 96% | NCI-H522 lung 82.1% | A549/ATCC NSCLC 98.1% | 786-0 renal 103% | COLO 205 colon 111%

CN1CCN(c2ccc(-c3cc4c(Nc5ccc(F)c(Cl)c5)ncnn4c3)cn2)CC1
inactive: NCI-H23 lung 102% | NCI-H226 lung 97.7% | NCI-H322M lung 74.7% | HOP-62 NSCLC 106% | NCI-H460 lung 16.1% | HOP-92 NSCLC 107% | NCI-H522 lung 98.6% | A549/ATCC NSCLC 85.2% | 786-0 renal 100% | COLO 205 colon 105%

CN1CCN(CC(=O)N2c3cccc4cccc(c34)N(C(=O)CN3CCN(C)CC3)C2c2cn(-c3ccccc3)nc2-c2cccc([N+](=O)[O-])c2)CC1
inactive: NCI-H226 lung 88.2% | NCI-H322M lung 32.9% | HOP-92 NSCLC 42.9% | A549/ATCC NSCLC 15.7%
active: NCI-H23 lung 1.14% | HOP-62 NSCLC -20.2% | NCI-H460 lung 1.88% | NCI-H522 lung -3.45% | 786-0 renal -83.4% | COLO 205 colon -68.5%

Cc1[nH]c(C(=O)Nc2ccc(C(=O)N3CCNCC3)cc2OC(C)C)c(Cl)c1Cl
inactive: NCI-H23 lung 90.7% | NCI-H226 lung 97.2% | NCI-H322M lung 86.1% | HOP-62 NSCLC 88.7% | HOP-92 NSCLC 43.5% | NCI-H522 lung 94% | A549/ATCC NSCLC 70.2% | 786-0 renal 77.6%
active: NCI-H460 lung 2.04% | COLO 205 colon -47%

O=CN1N=C(c2ccc(Nc3ccnc4cc(Cl)ccc34)cc2)CC1c1ccccc1 (stereo not given)
active: NCI-H522 lung 2.53%
inactive: NCI-H23 lung 48% | NCI-H226 lung 65.3% | NCI-H322M lung 81.3% | HOP-62 NSCLC 49.8% | NCI-H460 lung 44.4% | HOP-92 NSCLC 16.3% | A549/ATCC NSCLC 37.6% | 786-0 renal 31.4% | COLO 205 colon 55.2%

CC(=O)OC[C@H]1OC(Sc2sc(C(=O)c3ccc(Cl)cc3)c(N)c2-c2nc3ccccc3s2)[C@H](OC(C)=O)[C@@H](OC(C)=O)[C@@H]1OC(C)=O (stereo not given in full)
inactive: NCI-H23 lung 63.3% | NCI-H226 lung 75.9% | NCI-H322M lung 93.9% | HOP-62 NSCLC 90.3% | NCI-H460 lung 67.5% | HOP-92 NSCLC 93.7% | NCI-H522 lung 88.1% | A549/ATCC NSCLC 86.4% | 786-0 renal 99.3% | COLO 205 colon 90.4%

COc1ccc(/C=C(/C#N)n2nnc3cccc(F)c32)cc1
inactive: NCI-H23 lung 14.6% | NCI-H226 lung 60.4% | NCI-H322M lung 25.2% | HOP-62 NSCLC 38.1% | A549/ATCC NSCLC 37% | 786-0 renal 10.6%
active: NCI-H460 lung 4.61% | HOP-92 NSCLC -2.46% | NCI-H522 lung -24.6% | COLO 205 colon 1.85%

COc1ccc(-n2c(N)c(-c3nc4ccccc4[nH]3)cc(C#N)c2=O)cc1
inactive: NCI-H23 lung 86.8% | NCI-H226 lung 35.3% | NCI-H322M lung 102% | HOP-62 NSCLC 90.8% | NCI-H460 lung 87.1% | HOP-92 NSCLC 84.7% | NCI-H522 lung 74.2% | A549/ATCC NSCLC 94.9% | 786-0 renal 92.5% | COLO 205 colon 105%

— PubChem BioAssay (NCI)
